Bioassay records (PubChem BioAssay)
Rtt109 HAT inh: inhibitors of Candida albicans Rtt109/Vps75 histone acetyltransferase | Q5AAJ8 | purified Rtt109/Vps75, ThioGlo CoA-SH fluorescence, 4 h | inhibition, % at 34.9 µM | 0.16% of 330,000 active;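 active means inhibition of at least 50% in every replicate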
Target sequence (Q5AAJ8 whole entry, looked up): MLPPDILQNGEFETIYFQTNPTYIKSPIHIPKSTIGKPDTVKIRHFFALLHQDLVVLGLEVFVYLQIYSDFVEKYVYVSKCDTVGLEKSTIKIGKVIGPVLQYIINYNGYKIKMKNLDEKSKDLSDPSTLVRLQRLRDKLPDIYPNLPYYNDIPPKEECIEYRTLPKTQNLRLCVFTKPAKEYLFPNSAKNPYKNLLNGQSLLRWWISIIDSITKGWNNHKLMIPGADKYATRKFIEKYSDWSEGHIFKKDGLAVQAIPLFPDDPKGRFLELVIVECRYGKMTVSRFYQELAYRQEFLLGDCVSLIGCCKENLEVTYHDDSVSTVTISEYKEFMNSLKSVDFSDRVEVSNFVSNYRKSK
PHOSPHO1 block: PHOSPHO1 (human) inhibition; Q8TCT1; recombinant PHOSPHO1, absorbance phosphatase assay; inhibition, % at 13.3 µM; 1.1% of 290,000 active; AID 1565; in the data active means inhibition above about 60%
Target sequence (Q8TCT1 whole entry, looked up): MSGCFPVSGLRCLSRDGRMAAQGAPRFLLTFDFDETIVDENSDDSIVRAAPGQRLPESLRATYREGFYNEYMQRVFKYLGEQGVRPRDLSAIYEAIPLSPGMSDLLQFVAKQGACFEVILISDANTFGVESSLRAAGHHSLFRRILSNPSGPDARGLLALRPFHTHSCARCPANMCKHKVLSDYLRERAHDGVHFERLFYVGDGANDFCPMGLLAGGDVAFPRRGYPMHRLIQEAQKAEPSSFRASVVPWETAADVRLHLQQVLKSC
WT yeast gro inh: growth inhibition of WT yeast, mitochondrial fusion screen | mitochondrial fusion phenotypic screen, WT strain | inhibition, % at 10 µM | 2.1% of 190,000 active | AID 1362; in the data active means inhibition above about 58%; tested in S. cerevisiae
SKKanGAS inh: inhibitors of SKKanGAS S. pyogenes growth in kanamycin (SK-promoter or general growth effect). BacTiter-Glo, 6 h. 1.3% of 300,000 active. inhibition, % at 7.5 µM;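 active means mean replicate score, as percent of positive control median, at least 50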;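 further: strain carries kanamycin resistance gene driven by streptokinase promoter and grows in 40 µg/ml kanamycin; loss of luminescence reflects streptokinase promoter inhibition or plain growth inhibition; 0% = median of DMSO wells and 100% = positive control at its reference dose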
TPT1 inh: C. albicans TPT1 enzyme inhibition | recombinant caTPT1, FP RNA substrate dephosphorylation | inhibition, % at 5 µM | 0.81% of 300,000 active | AID 1962;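 active means inhibition above the mean of all tested compounds plus 3 SD, set per screening campaign, cut at about 24% in these data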;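 further: plate controls were DMSO alone for no effect and ferristatin control at 100 nM for full effect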
Platelet DG rel: platelet dense granule release activity. inhibition, %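 (compounds screened at 7.5 µM in platelet-rich plasma)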. 0.22% of 300,000 active. human platelet-rich plasma, SFLLRN dense granule ATP release, luminescence;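 active means mean replicate score, as percent of positive control, at or above 50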
An asterisk follows results filed as active; . = not tested or not shown. Sampled rows, rich in hits. Any-hit rate of the full collection: about 3.9%.

SMILES | Rtt109 HAT inh | PHOSPHO1 block | WT yeast gro inh | SKKanGAS inh | TPT1 inh | Platelet DG rel
COc1ccccc1-c1cc(C(=O)NC(C)C)no1 | 14 | 60* | 1 | -12 | -1 | -8
O=S(=O)(Nc1ccc(N=Nc2ccc(O)c3ccccc23)cc1)c1ccccc1 | -7 | -7 | 59* | 96* | 6 | 5
CCc1nnc(NC(=O)CSc2nnc(CSc3nc(C)cc(C)n3)o2)s1 | 19 | 94* | . | 1 | -1 | 2
CCc1nn2c(=O)cc(COc3ccc(/C=C4\C(=N)N5N=C(C)SC5=NC4=O)cc3)nc2s1 | -3 | 61* | 7 | 18 | 1 | 2
CN(C(=O)c1ccc(NC(=O)Cc2ccc([N+](=O)[O-])cc2)cc1)C1CCCC1 | 5 | . | . | . | . | .
Cc1cc(C)c2nc(/N=C(\N)NC(=O)Nc3ccccc3)nc(C)c2c1 | 6 | 5 | 58* | 36 | -3 | 3
COc1ccc(NC(=O)c2cc(-c3ccccc3O)n[nH]2)cc1Cl | -6 | 20 | . | 1 | . | 0
c1ccc2c(c1)ccc1ccccc12 | 1 | . | . | . | . | .
O=C(O)c1cc(S(=O)(=O)N2CC=C(c3ccccc3)CC2)ccc1O | 7 | . | . | . | . | .
CN1CCN(C(=S)c2cn(Cc3ccc(Br)cc3)c3ccccc23)CC1 | -3 | -7 | 79* | 5 | -2 | 19
Cc1nc2cc(Nc3ccncc3)ccc2s1 | 1 | 37 | -15 | -8 | 0 | 56*
CC[C@]12c3[nH]c4ccccc4c3CCN1C(=O)C(CC(=O)NCc1cccc(C(F)(F)F)c1)C[C@@H]2C(=O)N1CCN(C(=O)c2ccco2)CC1 (some centres undefined) | 4 | . | . | . | . | .
CN(Cc1ccc(F)cc1)C(=O)c1sccc1-c1ccccc1 | -7 | 10 | . | 11 | . | -9
OC1(C#Cc2c(-c3ccsc3)oc3ccc(N4CCOCC4)cc23)CCCCC1 | -8 | . | . | 50* | -3 | 2
N/N=C(\Cc1cscn1)c1ccc(O)cc1O | -7 | -12 | . | -7 | 2 | 57*
Cc1ccc2nc(-c3cccc(Br)c3)cc(C(=O)NC3=NCCS3)c2c1 | -11 | 24 | 32 | 48 | -1 | -9
CCOC(=O)c1cnc(-n2nc(C)cc2C)nc1NC(C)c1ccccc1 (centres undefined) | 11 | -17 | 27 | 107* | 1 | 17
COc1cc(SC)ccc1C(=O)Nc1nc2ccccc2[nH]1 | -15 | 23 | . | 107* | 3 | 96*
COc1cc(/C=N/n2c(=S)[nH]nc(C)c2=O)cc([N+](=O)[O-])c1O | -4 | 64* | -9 | 6 | -2 | -3
COCCCN1C(=O)c2ccc(C(=O)Nc3ccc(C)cc3C)cc2C1=O | -6 | 33 | . | 0 | 0 | -3
CCOC(=O)/C(C#N)=C1\Nc2ccccc2N=C1N(CC(C)C)CC(C)C | -2 | 25 | 76* | 35 | 23 | 0
COc1ccccc1NC(=S)NNC(=O)c1nn(C)c(C)c1Cl | 1 | 79* | 12 | -4 | -3 | 0
COc1ccc(NC(=O)CSc2ccc3c(c2)OCCO3)cc1S(N)(=O)=O | -1 | . | . | . | . | .
CC(C)(CNC(=O)c1cc2ccccc2o1)N1CCOCC1 | -12 | 68* | -8 | -3 | -5 | 2
CC(OC(=O)CC(C)c1ccccc1)C(=O)Nc1ccc(Cl)cn1 (centres undefined) | 3 | . | . | . | . | .
SMILES | Rtt109 HAT inh | PHOSPHO1 block | WT yeast gro inh | SKKanGAS inh | TPT1 inh | Platelet DG rel
CN1CCN(C(=S)c2cn(Cc3ccccc3)c3ccccc23)CC1 | -2 | 36 | 19 | 9 | -2 | 10
COc1ccc(NC(=O)CN(C)C(=O)/C=C/c2cn(-c3ccccc3)nc2-c2ccc(C)cc2)cc1 | -1 | . | . | 58* | -1 | -13
COc1ccccc1C(=O)NCCC(=O)Nc1nc2ccccc2[nH]1 | 14 | . | . | -16 | -3 | -1
Oc1ccc(N=Nc2ccc3c(c2)OCCO3)c2cccnc12 | 14 | 4 | 8 | 88* | 2 | 7
COc1ccc(CCCc2nnc(SCC(=O)Nc3ccc(C)c(C)c3)o2)cc1 | -3 | 85* | 2 | -6 | 0 | 6
Nc1ccc2c(c1)C(=O)C(=O)c1ccccc1-2 | -9 | 62* | 97* | 86* | 3 | -15
CCN1CCN(CCCNC(=O)c2ccc(/C=C3/Sc4ccccc4N(Cc4ccccc4F)C3=O)cc2)CC1 | 21 | -13 | 82 | 8 | 1 | 0
COc1ccc(C2(c3ccc(OC)cc3)NC(=O)N(CC(=O)NC3(C#N)CCCCC3)C2=O)cc1 | 22 | . | . | . | . | .
COc1cc(C(=O)NNC(=O)COc2cccc(F)c2)ccc1OCC(=O)N1CCOCC1 | 13 | . | . | . | . | .
CC(C)[C@@H]1CC[C@@H](C)c2c(-c3ccccc3)n[nH]c21 | 11 | 4 | 62* | 88* | -5 | 1
Cc1ccsc1C(=O)Nc1nnc(-c2ccco2)o1 | 4 | 21 | 2 | 83* | 0 | 0
Oc1ccc(Cl)cc1C1=NNC(c2cccs2)C1 (centres undefined) | 12 | 8 | . | 61* | 7 | 8
Cc1ccc2sc(NNC(=O)c3cc(=O)c4ccccc4o3)nc2c1C | -3 | 36 | -2 | 86* | 12 | -6
COc1ccc2nc(NNC(=O)c3cc(=O)c4ccccc4o3)sc2c1 | 0 | -8 | 1 | 50* | 15 | 3
Cn1c(=O)c2c(ncn2CC(=O)Nc2cc(S(=O)(=O)N3CCCCC3)ccc2Cl)n(C)c1=O | 5 | . | . | . | . | .
Cc1ccc(C(=O)Nc2ccc(C(=O)N/N=C/c3ccc(C)o3)cc2)cc1 | 12 | 11 | . | 0 | 0 | 10
O=C(NCCc1ccncc1)Nc1cccc(Cl)c1 | 2 | 4 | 3 | 3 | 0 | 1
COc1ccc(-c2cc(C3CCN(c4cc(Cl)nc(N)n4)CC3)[nH]n2)cc1 | 2 | 20 | 62* | 8 | 1 | -1
COC(=O)c1ccc(-c2ccco2)n1Cc1cccc(C)c1 | 2 | 6 | 64* | 23 | -3 | 4
CN(C(=O)c1cccs1)C1(C)CCS(=O)(=O)C1 (centres undefined) | 21 | -4 | . | 7 | -1 | -2
COc1cc(-c2nnc(-c3cccs3)o2)cc(OC)c1OC | 1 | -25 | 4 | -3 | -3 | -2
O=C(NCCC1=CCCCC1)c1ccc(Br)o1 | 3 | -7 | -6 | 2 | -4 | 2
COc1ccc(OCC(=O)Nc2ccccc2N2CCCCC2)cc1 | 1 | 13 | . | 6 | 0 | 0
Cc1nc2sc(C(c3ccco3)N3CCN(c4ccccc4F)CC3)c(O)n2n1 (centres undefined) | -3 | 94* | -3 | -1 | -2 | -15
CCCn1nnc(NC(=S)NC(=O)c2ccc(-c3ccc(Br)cc3)o2)n1 | -10 | -1 | . | 11 | -2 | 4
Cc1sc2nc(CSC(C)C(=O)Nc3cc(S(C)(=O)=O)ccc3Cl)[nH]c(=O)c2c1C (centres undefined) | -4 | . | . | -8 | 19 | -10
